Screening results deposited in PubChem BioAssay by National Center for Advancing Translational Sciences (NCATS).
Hits are enriched below; roughly 4.7% of the tested compounds scored in any of these assays.
TRHR agonist: qHTS for Small Molecule Agonists and Allosteric Enhancers of Human TRH Receptor: Primary Screen for Agonists. Thyrotropin-releasing hormone receptor (Homo sapiens), P34981. TRHR cells, calcium flux fluo-8, FDSS agonist mode. activation, % at 2 µM. actives 0.18% (n = 360,000); note: 0% is about no effect
Target sequence (P34981 whole entry, looked up): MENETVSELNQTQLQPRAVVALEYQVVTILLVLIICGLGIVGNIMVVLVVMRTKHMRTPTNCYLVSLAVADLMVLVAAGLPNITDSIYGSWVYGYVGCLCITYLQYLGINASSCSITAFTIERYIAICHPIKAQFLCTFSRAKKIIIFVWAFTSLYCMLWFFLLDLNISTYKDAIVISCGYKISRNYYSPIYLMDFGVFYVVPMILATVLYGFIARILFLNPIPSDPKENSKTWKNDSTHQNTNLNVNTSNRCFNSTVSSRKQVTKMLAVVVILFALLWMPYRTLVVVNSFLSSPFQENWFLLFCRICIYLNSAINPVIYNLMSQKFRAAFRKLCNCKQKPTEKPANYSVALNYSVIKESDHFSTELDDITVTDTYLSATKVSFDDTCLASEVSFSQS
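Read-out: compound-evoked intracellular calcium rise in TRHR cells, fluo-8 dye, kinetic FDSS fluorescence at 1 s/cycle following a 10-cycle baseline. Cells cultured overnight before dye loading (30 min–1.5 h, RT).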
D1 potentiator: Potentiators of Human D1 Dopamine Receptor: qHTS; D(1A) dopamine receptor (Homo sapiens), P21728; HEK293 TREx D1 cells, calcium flux, dopamine EC20 potentiation; potentiation, % at 10 µM; actives 0.036% (n = 360,000); AID 504651, 2011; in the data active = potentiation above about 30%; note: 0% is about no effect
D1 antag: Antagonist of Human D 1 Dopamine Receptor: qHTS. HEK293 TREx D1 cells, calcium flux, dopamine EC80; stronger effect = lower value. AID 504652, 2011. D(1A) dopamine receptor (Homo sapiens), P21728. activity change, negative = inhibition, % at 10 µM. actives 3.2% (n = 360,000); in the data active = activity change below about -30%; note: % is set by controls: 0 for no effect and ±100 for the full control effect
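Cells carrying a force-coupled, tetracycline-inducible human D1 receptor report calcium flux. Each well gets a 10 s baseline, compound with 180 s monitoring, then an EC80 dopamine stimulus with a second 180 s kinetic read.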
D1 ag: Allosteric Agonists of the Human D1 Dopamine Receptor: qHTS | AID 504660, 2011 | D(1A) dopamine receptor (Homo sapiens), P21728 | HEK293 T-REx D1 cells, calcium flux, agonist mode | actives 1% (n = 360,000) | activation, % at 2 µM; note: 0% is about no effect
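Tetracycline-induced HEK293 TREx D1 cells, force-coupled to calcium signalling, were dye-loaded with a no-wash calcium kit. Compound was pin-added after a 10 s baseline. Fluorescence was read kinetically at 1 cycle/s for 180 s, with calcium rises flagged as agonism.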
TRHR enhancer: qHTS for Small Molecule Agonists and Allosteric Enhancers of Human TRH Receptor: Primary Screen for Enhancers. TRHR cells, fluo-8 calcium fluorescence, EC20 TRH enhancement. enhancement, % at 2 µM. actives 0.66% (n = 360,000); in the data active = enhancement above about 30%; note: 0% is about no effect
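Enhancer read-out: after compound pinning and an initial kinetic agonist-mode read, an EC20 of TRH (10 nM final) was injected and fluo-8 calcium signal (Ex 480/Em 530) followed at 1 s/cycle for 100 cycles in TRHR-expressing cells.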
* marks the source's active call; other numbers are inactive results; ! = a repeat was not active. Cut-off read from the data, not from the text of the source, unless noted: active = activation above about 30%; inactive = the rest.

SMILES | TRHR agonist | D1 potentiator | D1 antag | D1 ag | TRHR enhancer
CC(C(=O)N1CCOCC1)c1ccccc1 (centres undefined) | 0 | 1 | -22 | 0 | 0
COc1ccc(CC(=O)Nc2c(C(=O)N3CCN(c4ccccc4)CC3)oc3ccccc23)cc1OC | 0 | -4 | -31*! | -1 | -3
O=C(O)c1ccccc1C(=O)N1CC=C(c2ccccc2)CC1 | 1 | -3 | -39* | 2 | -1
CC(OC(=O)c1ccc2c(=O)n3c(nc2c1)CCCCC3)C(=O)Nc1ccc(Cl)cn1 (centres undefined) | -1 | -3 | -2 | 0 | -6
COc1ccc(S(=O)(=O)Nc2ccc3c(c2)N(C(C)=O)CCC3)cc1F | 1 | 0 | -16 | 8 | -4
CC(OC(=O)C(C)N1C(=O)C2C3C=CC(C4CC34)C2C1=O)C(=O)c1ccccc1 (centres undefined) | 1 | 2 | -38* | 10 | 15
Cc1onc(-c2ccccc2Cl)c1C(=O)Nc1nnc(-c2cccc([N+](=O)[O-])c2)s1 | -1 | 15 | 39 | 41* | 4
Cn1c(=O)c2c(nc(CN3CCN(Cc4ccccc4)CC3)n2Cc2cccc(Cl)c2)n(C)c1=O | -1 | -14 | 1 | 40* | -3
Cc1c(C(=O)Nc2ccccc2F)cnn1-c1ccccc1 | -2 | -1 | -1 | 8 | -5
Cc1ccc2c(c1)C(c1ccccc1)N(C(=O)c1ccc(S(=O)(=O)N3CCCCC3)cc1)CC(=O)N2 (centres undefined) | 0 | -2 | -48* | 5 | 0
Cc1cc(OCc2cc(C(=O)N(C)CCOc3ccccc3)no2)cc(C)c1Cl | 2 | -7 | -4 | 37* | -7
Nc1nonc1-n1nnc(C(=O)N/N=C/c2ccccc2)c1CSc1ccc(Cl)cc1 | 1 | -7 | -46* | 6 | -32
Cn1c(/C(C#N)=C/c2ccc(O)cc2)nc2ccccc21 | 1 | 0 | -2 | 2 | 4
CCN(CC)C(=O)NC1CC2CCCC(C1)N2Cc1ccccc1 (centres undefined) | 0 | 0 | -8 | 0 | 1
Cn1ncc2c(N3CCN(c4cccc(Cl)c4)CC3)ncnc21 | 0 | -1 | -29 | 3 | 1
CSc1sc(-c2nnc(SCC(=O)Nc3ccccc3)n2C)c2c1C=CCC2 | 0 | -1 | -36* | 2 | 1
COc1cc2c3nnc(-c4ccccc4)c-3cn(Cc3ccccc3F)c2cc1OC | 2 | -16 | -28 | 0 | -4
C#CCSc1nnc(CNS(=O)(=O)c2ccc(Br)cc2)n1C | 0 | 4 | -6 | 0 | 21
Cc1ccc(N(C)C(=O)c2noc3c2CCCCC3)cc1C | -2 | -2 | -1 | 0 | -2
COc1ccc(-n2ccn(CC(=O)Nc3ccccc3OC)c(=O)c2=O)cc1 | 1 | -3 | -10 | 1 | -8
O=C(Nc1ccccc1F)c1cnc(N2CCCCC2)c2ccccc12 | 0 | -2 | 16 | 0 | 2
N#C/C(=C\c1ccc[nH]1)Sc1nc2ccccc2s1 | -1 | -10 | -16 | 3 | 1
N#Cc1c(-c2ccccc2)cc(C2CC2)nc1SCC(=O)c1cccs1 | 8 | 1 | -2 | 32* | -12
Cc1ccc(S(=O)(=O)N2CCCCC2)cc1NC(=O)CSc1ncccn1 | -1 | 8 | -4 | 1 | 1
Cc1ccc(C)c(N2CCN(CCCNC(=O)Cn3c(-c4cccs4)cc4ccccc43)CC2)c1 | 0 | 4 | 10 | -2 | 8
SMILES | TRHR agonist | D1 potentiator | D1 antag | D1 ag | TRHR enhancer
COCCCn1c(-c2ccc(S(=O)(=O)N3CCOCC3)cc2)csc1=Nc1ccccc1 | 0 | 0 | -2 | 1 | -2
COc1ccc(Cc2nnc(C(=O)NCCCN3CCN(c4ccccc4F)CC3)o2)cc1OC | 0 | -3 | -6 | 4 | 15
COc1ccc(C2NC(=O)c3c(sc4c3CCN(C)C4)N2)cc1O (centres undefined) | 0 | 0 | 2 | 1 | -4
Cc1cc(=O)n2[nH]c(SCc3ccccc3)nc2n1 | 0 | -1 | 4 | 0 | -10
Cc1cccc(Nc2ncnc3onc(-c4ccc(F)cc4)c23)c1C | -2 | -2 | 4 | 2 | -7
COc1ccc(CNCCC(c2ccc(OC)cc2)c2ccccc2OC)cc1 (centres undefined) | 1 | -1 | -4 | 30* | 3
C/C=C(/C)C(=O)Nc1cccc(C2=NOC3(C2)C[C@@H](C(N)=O)N(C(=O)CC)C3)c1 (some centres undefined) | 0 | -9 | -7 | 1 | -12
COc1ccc(OC)c(NC(=O)CCc2c(C)nc3c(c(C)nn3C(C)(C)C)c2C)c1 | 0 | -3 | -42* | -1 | 0
COc1ccc(CNc2oc(-c3ccc(COc4ccccc4C)o3)nc2C#N)cc1 | -1 | 1 | -3 | 0 | 7
CCOc1ccc(NC(=O)c2ccc3c(=O)n4nc(Nc5ccccc5C)sc4nc3c2)cc1 | 1 | 0 | -7 | 2 | 2
CCOc1cc(CNC2CCCC2)cc(Cl)c1OCc1ccc(F)cc1 | 0 | 42* | -7 | 102* | 24
O=C(COC(=O)CNC(=O)c1ccc(Cl)cc1Cl)Nc1cccc(S(=O)(=O)N2CCCC2)c1 | 0 | -7 | -32* | 5 | -4
CCN(Cc1ccncc1)C(=O)c1cc(COc2ccc(C)c(C)c2)on1 | -1 | -12 | -23 | 14 | 1
COc1ccc(C2=NO[C@@H]3C(=O)N(C4CCCCC4)C(=O)[C@H]23)cc1OC | 2 | -7 | -35* | 26 | -2
CC(NCc1ccc(S(N)(=O)=O)cc1)C(=O)Nc1ccc([N+](=O)[O-])cc1Cl (centres undefined) | 0 | -6 | -30* | 3 | -15
COC(=O)c1ccc2c(=O)n(CCCCCC(=O)N3CCN(c4ccccc4)CC3)c(=O)[nH]c2c1 | 0 | -6 | -36* | 6 | -4
Cc1c2cnn(CC(=O)Nc3ccc(F)cc3F)c(=O)c2c(C)n1Cc1cccc(Cl)c1 | 1 | -3 | 6 | 12 | -3
CCn1c(/C=C/c2ccc(O)cc2)nc2ccccc2c1=O | -2 | -3 | 4 | 6 | -4
O=C(Nc1scc(-c2cccs2)c1C(=O)O)c1cccs1 | 0 | -4 | -84* | 3 | -3
CCc1ccccc1NC(=O)Nc1cc(C(=O)NCc2ccccc2OC)ccc1N1CCCC1 | -1 | 0 | -2 | 2 | -2
Cc1c(NC(=O)CSc2nnnn2C)c(=O)n(-c2ccccc2)n1C | 0 | 13 | -35* | 2 | -6
Cc1ccc(NC(=S)NC(=O)Cc2ccccc2)c(O)c1 | 2 | 0 | -10 | 33* | 1
O=C(COC(=O)c1ccccc1-n1cnnn1)c1ccc(F)cc1 | 0 | -9 | -19 | 0 | 1
O=C(NCc1ccco1)c1ccc2c(c1)N(Cc1ccc(Cl)cc1)CCS2 | 0 | -8 | -37* | 2 | -2
